PubChem BioAssay (EPA / NIEHS)
Inconclusive results are not listed. Activity calls are given as the source filed them. Rule for the calls: active = hit-call score of the fitted dose curve at least 0.9, where 1 is the maximum; inconclusive = response in the unintended direction; inactive = score below 0.9.

These compounds were tested against Hepatocyte nuclear factor 4-alpha (Homo sapiens) (UniProt P41235) (assay: ATG_HNF4a_TRANS: Attagene TRANS-FACTORIAL HepG2 Assay for human Hepatocyte Nuclear Factor 4 alpha (HNF4a) (AID 2282982)). Details: HepG2 HNF4a transactivation reporter, mRNA readout.
Sequence of Hepatocyte nuclear factor 4-alpha (Homo sapiens) (P41235 whole entry, looked up): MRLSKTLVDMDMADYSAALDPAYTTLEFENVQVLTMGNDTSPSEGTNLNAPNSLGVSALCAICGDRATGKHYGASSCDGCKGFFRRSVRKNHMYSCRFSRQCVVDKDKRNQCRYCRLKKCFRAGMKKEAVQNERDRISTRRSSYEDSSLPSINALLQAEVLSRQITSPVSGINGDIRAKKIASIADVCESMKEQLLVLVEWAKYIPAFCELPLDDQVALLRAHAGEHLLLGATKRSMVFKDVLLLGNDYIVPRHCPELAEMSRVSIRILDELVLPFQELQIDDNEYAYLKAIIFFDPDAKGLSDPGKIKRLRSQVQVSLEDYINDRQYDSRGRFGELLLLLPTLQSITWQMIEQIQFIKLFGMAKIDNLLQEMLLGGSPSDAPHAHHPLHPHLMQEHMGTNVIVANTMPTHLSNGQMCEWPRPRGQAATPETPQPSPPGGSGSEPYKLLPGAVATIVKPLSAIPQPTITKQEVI
Procedure: ATG_TRANS is a cell-based, multiplexed-readout assay that uses HepG2, a human liver cell line, with measurements taken at 24 hours after chemical dosing in a 24-well plate.ATG_HNF4a_TRANS is one of 30 assay component(s) measured or calculated from the ATG_TRANS assay. It is designed to make measurements of mRNA induction, a form of inducible reporter, as detected with fluorescence intensity signals by Reverse transcription polymerase chain reaction (RT-PCR) and Capillary electrophoresis technology.Data from the assay component ATG_HNF4a_TRANS was analyzed into 1 assay endpoint. This assay endpoint, ATG_HNF4a_TRANS, was analyzed in the positive analysis fitting direction relative to DMSO as the negative control and baseline of activity. Using a type of inducible reporter, measures of mRNA for gain-of-signal activity can be used to understand the reporter gene at the transcription factor-level as they relate to the gene HNF4A. Furthermore, this assay endpoint can be referred to as a primary readout, because this assay has produced multiple assay endpoints where this one serves a reporter gene function. To generalize the intended target to other relatable targets, this assay endpoint is annotated to the nuclear receptor intended target family, where the subfamily is orphan.
Human liver HepG2 cells are transiently transfected with multiple reporter transcription units (MRTUs) in 6-well plates using FuGene 6 reagent (Roche; 3 ml FuGene/1 mg DNA). The MRTU constructs are regulated by a cis-regulating element (promoter). […] A major difference between the CIS and TRANS system is that in CIS activities of endogenous TFs are measured, whereas the TRANS assay evaluates changes in activities of exogenous, chimeric NR-Gal4 proteins. […] At the end of 24 hour incubation, total RNA was isolated using TriZol reagent (Invitrogen). The isolated RNA is then reverse-transcribed using oligo(dT) primer and Mo-MLV reverse transcriptase (Invitrogen) with DNAse I (Ambion) treatment for 30 min. The one-tenth of the produced cDNA was amplified by PCR using Taq DNA polymerase (Invitrogen) and two reporter sequence-specific primers. The PCR products were fluorescently labeled by primer extension with 6-arboxyfluorescein (6-FAM) 5'-labeled reporter sequence-specific primer (2 min at 95 C, 20 s at 68 C and 10 min at 72 C) and these products were digested with 5U of HpaI (New England Biolabs) for 2h at 37 C. The fragments were purified using Qiaquick PCR columns (Qiagen), analyzed on an ABI 3130xL genetic analyzer (Applied Biosystems) with peak positions identified by using a set of X-rhodamine (ROX)-labeled MapMarker1000 molecular weight standards (BioVentures). The raw capillary electrophoresis data was processed using Attagraph software (Attagene).

SMILES	outcome	AC50
COc1cc(-c2ccc(N)c(OC)c2)ccc1N	inactive	–
N#CCCO	inactive	–
O=C(O)C(F)(F)C(F)(F)C(F)(F)C(F)(F)C(F)(F)C(F)(F)C(F)(F)C(F)(F)C(F)(F)C(F)(F)F	inactive	–
C=C(C)C(=O)[O][Sn]([CH2]CCC)([CH2]CCC)[CH2]CCC	inactive	–
COP(=S)(OC)Oc1ccc(Sc2ccc(OP(=S)(OC)OC)cc2)cc1	inactive	–
C[C@H]1CCCC(=O)CCC/C=C/c2cc(O)cc(O)c2C(=O)O1	inactive	–
CCC(C)c1cccc(C(C)CC)c1O (stereo not given)	inactive	–
CCCCC(CC)CO[N+](=O)[O-] (stereo not given)	inactive	–
c1cc[c]([Hg][c]2ccccc2)cc1	inactive	–
CCOC(=O)/C=C(C)/C=C/C[C@@H](C)CCCC(C)C	inactive	–
Cl/C=C\C[N+]12CN3CN(CN(C3)C1)C2	inactive	–
O=c1[nH]c(=O)[nH]c(=O)[nH]1	inactive	–
CCC[CH2][Sn]([CH2]CCC)([CH2]CCC)[O]C(=O)c1ccccc1	–	638 nM (active)
Oc1cccc2cccnc12	inactive	–
ClC(Cl)=C(Cl)C(Cl)=C(Cl)Cl	inactive	–
CC1CN1P(=O)(N1CC1C)N1CC1C (stereo not given)	inactive	–
ClCc1ccccn1	inactive	–
CC1(C)Cc2cccc(O)c2O1	inactive	–
CCCCCCCCc1ccc(O)cc1	inactive	–
COc1ccc(C=O)cc1OC	inactive	–

SMILES	outcome	AC50
CC(=O)C(Cl)C(=O)N(C)C (stereo not given)	inactive	–
CC(Br)C(=O)O (stereo not given)	inactive	–
COc1cc2c(cc1OC)[C@@]13CCN4CC5=CCO[C@H]6CC(=O)N2[C@H]1[C@H]6[C@H]5C[C@H]43	inactive	–
CCC[CH2][Sn]([Cl])([Cl])[Cl]	inactive	–
C[C@@H](Oc1ccc(Cl)cc1Cl)C(=O)O	inactive	–
C[C@@H]1C[C@@H]([C@H](O)CC2CC(=O)NC(=O)C2)C(=O)[C@@H](C)C1	inactive	–
COc1ccccc1OC	inactive	–
Cc1ccccc1N	inactive	–
CCC(C)(C)c1ccc(O)c(C(C)(C)CC)c1	inactive	–
COc1ccc(C=O)cc1	inactive	–
Nc1ccc(N=Nc2ccc(-c3ccc(N=Nc4c(S(=O)(=O)O)cc5cc(S(=O)(=O)O)c(N=Nc6ccccc6)c(O)c5c4N)cc3)cc2)c(N)c1	inactive	–
O=C(O)C(F)(F)C(F)(F)C(F)(F)C(F)(F)C(F)(F)C(F)(F)F	inactive	–
Nc1ccc(-c2ccc(N)c(Cl)c2)cc1Cl	inactive	–
O=C(c1ccccc1)C(Cl)Cl	inactive	–
CC(C)(C)CC(C)(C)c1ccc(O)cc1	inactive	–
CC(=[OH+])/C=C(/C)[O-].CC(=[OH+])/C=C(/C)[O-].CC(=[OH+])/C=C(/C)[O-].[Al]	inactive	–
CCc1ccccc1C	inactive	–
CC(C#N)CCC#N (stereo not given)	inactive	–
C(=NC1CCCCC1)=NC1CCCCC1	inactive	–
CCCCCCCCC(=O)NCc1ccc(O)c(OC)c1	inactive	–
